In the library only some 3.5% were active in any assay of this set; here they are far more common.
MITF inh – MITF inhibitors, primary screen, biochemical, AlphaScreen, human; inhibition, % at 2.6 µM; Microphthalmia-associated transcription factor (Homo sapiens), O75030; 0.91% of 650,000 active; AlphaScreen MITF homodimerization, bead proximity signal; in the data active means inhibition above about 50%
Target sequence (O75030 whole entry, looked up): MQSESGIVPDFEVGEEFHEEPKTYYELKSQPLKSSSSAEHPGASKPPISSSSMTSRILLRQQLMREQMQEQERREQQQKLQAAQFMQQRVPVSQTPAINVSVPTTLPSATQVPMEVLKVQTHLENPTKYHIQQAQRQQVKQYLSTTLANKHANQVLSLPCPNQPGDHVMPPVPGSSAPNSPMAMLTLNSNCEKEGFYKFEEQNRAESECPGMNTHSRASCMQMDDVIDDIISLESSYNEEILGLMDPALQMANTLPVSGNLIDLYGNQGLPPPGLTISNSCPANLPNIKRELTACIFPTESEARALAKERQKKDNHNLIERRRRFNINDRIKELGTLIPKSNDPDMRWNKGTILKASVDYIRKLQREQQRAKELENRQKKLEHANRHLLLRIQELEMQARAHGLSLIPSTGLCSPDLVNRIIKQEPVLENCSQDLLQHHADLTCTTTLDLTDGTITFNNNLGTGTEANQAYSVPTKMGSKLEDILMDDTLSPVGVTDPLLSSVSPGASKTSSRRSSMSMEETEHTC
GPR151 ag – activators of human GPR151, primary screen, cell-based, PathHunter beta-arrestin, luminescence; G-protein coupled receptor 151 (Homo sapiens), Q8TDV0; PathHunter beta-arrestin GPR151 cells; activation, % at 11.2 µM; 1% of 650,000 active; AID 1508602, 2020; in the data active means activation above about 4.9%
FBW7 activator – FBW7 E3 ligase activators, primary screen, biochemical, AlphaScreen, human; F-box/WD repeat-containing protein 7 (Homo sapiens), Q969H0; AlphaScreen FBW7–phospho-cyclin E peptide binding, activator screen; normalized activity (activation), % at 26.1 µM; 0.13% of 650,000 active; AID 1259310, 2017; in the data active means normalized activity above about 1.9%;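 further: purified mutant Fbw7 with reduced substrate affinity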
TEAD-YAP inh – TEAD-YAP interaction inhibition, primary screen, TEAD-YAP interaction inhibitor project, luminescence, HEK-TIYL cells; inhibition, % at 9.12 µM; TEAD-Gal4/YAP UAS-luciferase luminescence; AID 1259422, 2018; 1.4% of 640,000 active; in the data active means inhibition above about 32%
MITF confirm – MITF inhibitors, retest of hits, confirmation, biochemical, AlphaScreen, triplicate; shares compounds with MITF inh; AlphaScreen MITF homodimerization, biotin/His-MITF beads; 16% of 4,700 active; inhibition, % at 2.6 µM;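 active means inhibition above a cutoff derived from the DMSO control wells, cut at about 28% in these data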;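 further: inhibitors lower the bead chemiluminescence by keeping MITF from dimerizing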
AS interf ctr – AlphaScreen optical interference compounds, counter-screen for MITF inhibitor project, biochemical, triplicate. 7.6% of 4,700 active. inhibition, % at 2.6 µM. LysRS AlphaScreen counterscreen, signal interference. shares compounds with MITF inh;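 active means inhibition above a cutoff derived from the DMSO control wells, cut at about 30% in these data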
Of the large screens only hits and unclear results are named; the others gave an inactive call (follow-up assays come after a bar, where shown).

c1ccc2c(c1)N=C(NNC1=Nc3ccccc3OC1)CO2	none
CCN1CCN(S(=O)(=O)/C=C/c2ccccc2)CC1	MITF inh 74 | MITF confirm inactive | AS interf ctr inactive
Fc1ccc(C2CCN(Cc3ccncc3)CC2)cc1	MITF inh 60 | MITF confirm inactive | AS interf ctr inactive
CCOC(=O)N1CCC(N(CCOC)C(=O)Nc2ccc(OC)cc2OC)CC1	none
CCCCn1c(SC(CC)C(=O)Nc2ccc3c(c2)OCO3)nc2ccsc2c1=O (stereo not drawn)	MITF inh 69 | MITF confirm inactive | AS interf ctr inactive
N=C(N)c1ccc(N)cc1	none
CS(=O)(=O)N(Cc1ccccc1)c1ccccc1	none
Cc1ccc(O)c(NC(=O)c2cc3ncc(Br)cn3n2)c1	none
Cc1c(C(=O)N/N=C/c2cccc(OC(=O)N3CCOCC3)c2)nnn1-c1nonc1N	none
O=S(=O)(Nc1cccc2cccnc12)c1ccc2ccccc2c1	none
FC(F)(F)c1ccc(Cn2cnc3c(NC4CC4)nc(Nc4ccc(N5CCOCC5)cc4)nc32)cc1	none
O=[N+]([O-])c1cc(/C=N/Nc2nc3ccccc3[nH]2)ccc1Cl	none
Nc1c[n+]2c(n1-c1ccc(Br)cc1)CCCCC2	none
Cc1ccc(C(=O)O)cc1NC(=O)c1cccc(C(=O)Nc2cc(C(=O)O)ccc2C)c1	none
C=CCc1cc(OC)ccc1OCCN(C)C	MITF inh 63 | MITF confirm inactive | AS interf ctr inactive
Cc1ccc(C)c(C(=O)COC(=O)c2cccc(NC(=O)Cc3ccccc3)c2)c1	TEAD-YAP inh 42
Cc1ccc2[nH]c(C)c(CCNC(=O)c3cccc([N+](=O)[O-])c3)c2c1	MITF inh 74 | MITF confirm inactive | AS interf ctr inactive
CC1CN(CCOCCOc2ccccc2-c2ccccc2)CC(C)O1 (stereo not drawn)	MITF inh 71.5 | MITF confirm inactive | AS interf ctr inactive
Oc1c(CN2CCN(c3cccc(Cl)c3)CC2)cc(Cl)c2cccnc12	none
O=C(NN1S(=O)(=O)c2ccccc2S1(=O)=O)c1cccc([N+](=O)[O-])c1	none
CCN1CCN(CCCOc2ccccc2OCc2ccccc2)CC1	MITF inh 69 | MITF confirm inactive | AS interf ctr inactive
CCC(C)NCCOCCOc1ccc(C)cc1OC (stereo not drawn)	MITF inh 54 | MITF confirm inactive | AS interf ctr inactive
Cc1ccc(C(=O)Nc2ccc(N(C)C)c3ccccc23)cc1	none
Cc1cc(S(=O)(=O)NCc2ccncc2)c(C)cc1Cl	none
COc1ccc(CN2CCCC(C(=O)N3CCCCC3)C2)c(OC)c1OC (stereo not drawn)	MITF inh 75 | MITF confirm inactive | AS interf ctr inactive
COc1cccc(CN2CCN(Cc3ccccc3C(F)(F)F)CC2)c1OC	MITF inh 67 | MITF confirm inactive | AS interf ctr inactive
O=C(CCN1C(=O)C2C3C=CC(C3)C2C1=O)N1CCN(c2ccccc2Cl)CC1 (stereo not drawn)	none
CCc1ccc(NC(=O)CSc2nnc(-c3ccncc3)n2CCCN(C)C)cc1	MITF inh 88 | MITF confirm inactive | AS interf ctr inactive
CCOc1ccccc1OCCOCCNC(C)CC (stereo not drawn)	MITF inh 76.6 | MITF confirm inactive | AS interf ctr inactive
CS(=O)(=O)N1CCN(Cc2ccccn2)CC1	MITF inh 76.7 | MITF confirm inactive | AS interf ctr inactive
C(=N\n1cnnc1)/c1ccc(OCc2cccc3ccccc23)cc1	none
Cc1ccc2c(c1)/C(=C/C1CC=CCC1)C(=O)N2 (stereo not drawn)	none
CCOc1ccccc1CN1CCN(S(=O)(=O)c2ccc(Cl)cc2)CC1	MITF inh 61 | MITF confirm inactive | AS interf ctr inactive
CCOC(=O)c1sc(NC(=O)c2nn3c(c2Cl)NC(c2cccs2)CC3C(F)(F)F)c(C(=O)OCC)c1C (stereo not drawn)	MITF inh 68.1 | MITF confirm inactive | AS interf ctr inactive
Cc1ccccc1C(=O)Nc1c2c(nn1-c1ccc([N+](=O)[O-])cc1)CSC2	MITF inh 61 | MITF confirm inactive | AS interf ctr inactive
COc1cc2cc(C#N)c(SCC(=O)N3CCOCC3)nc2cc1OC	none
Cc1cc(C)cc(Cn2c(NCCCN3CCOCC3)cc(=O)n(C)c2=O)c1	MITF inh 70 | MITF confirm inactive | AS interf ctr inactive
Cc1nc(N/N=C/c2ccc(O)cc2O)cc(-c2ccccc2)n1	none
Cc1cc(C)c(S(=O)(=O)NCC2CCC(C(=O)N3CCCC3)CC2)c(C)c1 (stereo not drawn)	none
O=C(NCCN1CCOCC1)c1cc(NCc2cccnc2)nc2ccccc12	none
CCCn1c(=N)c(C(=O)NCC)cc2c(=O)n3cc(C)ccc3nc21	none
COc1ccc2cc(/C=N/Nc3ccc(S(=O)(=O)O)cc3)ccc2c1	MITF inh 66 | MITF confirm inactive | AS interf ctr inactive
Cc1cc(NS(=O)(=O)c2ccc(NC(=O)COc3ccc(C(C)(C)c4ccccc4)cc3)cc2)nc(C)n1	none
CCOC(=O)C1=C(c2ccc(OC)cc2)NC(=O)NC1c1ccc(Br)cc1 (stereo not drawn)	none
OCCN1CCN(c2cc(-c3ccccc3F)nc(-c3ccccc3)n2)CC1	MITF inh 53.4 | MITF confirm inactive | AS interf ctr inactive
Cc1ccc(CN2CCN(Cc3ccccn3)CC2)cc1	MITF inh 67.8 | MITF confirm inactive | AS interf ctr inactive
COC(=O)C1CCCCN1Cc1nc(N)c2cc(C)ccc2n1 (stereo not drawn)	none
Cc1ccc(C2=C/C(=C/c3ccc(Cl)cc3)C(=O)O2)cc1	none
C/C=C/c1ccc(OCCCCN2CCNCC2)c(OC)c1	MITF inh 59 | MITF confirm inactive | AS interf ctr inactive
CCS(=O)(=O)N1CCN(Cc2ccc(OCc3ccccc3)c(OC)c2)CC1	MITF inh 51 | MITF confirm inactive | AS interf ctr inactive
O=C(c1nc2sccn2c1CNCC(c1ccccn1)N1CCOCC1)N1CCCC1 (stereo not drawn)	none
C=CCN1C(=O)S/C(=C/c2c(F)cccc2Cl)C1=O	none
COc1ccc(-c2c(NC(=O)CN3CCCC(C)C3)oc3ccccc3c2=O)cc1OC (stereo not drawn)	MITF inh 91 | MITF confirm inactive | AS interf ctr inactive
Cc1ccc(C(=O)/C=C/c2ccc(Br)o2)o1	MITF inh 67 | MITF confirm inactive | AS interf ctr inactive
